From PubChem BioAssay AID934 (National Center for Advancing Translational Sciences (NCATS), 2007)
Inconclusive results are not listed. Entries that show only a call come without a potency. Activity calls are given as the source filed them. Calls follow the shape of the dose curve; as a rule, active = well fitted activation curve with a large enough effect; inconclusive = small, poorly fitted or top-dose-only effect; inactive = flat fitted curve, though single readings scatter.

assay: Parental Cell Counter Screen for Stat Signaling Pathway Assay; settings: ME-180 (cervical carcinoma) parental cells, blue fluorescence artefact counter-screen; series mostly up to 38.3 µM
Excerpt: NIH Molecular Libraries Screening Centers Network [MLSCN] NIH Chemical Genomics Center [NCGC] MLSCN Grant: None NCGC Assay Overview: This assay is a counter screen for the Stat signaling pathway assay (PubChem AID 446). The Stat assay is cell-based and measures Interleukin 6 (IL-6) mediated modulation of a beta-lactamase reporter gene controlled by a STAT inducible element (SIE-bla cells, Invitrogen). IL-6 is a cytokine that signals via the JAK/STAT pathway and is implicated in cancer and inflammation. […] Compounds active in the parental ME-180 cells are likely fluorescent.
NCGC Assay Protocol Summary: Cells were trypsinized, washed in assay medium (AM, OPTI MEM with 0.5% fetal bovine serum, 0.1 mM nonessential amino acids, 1 mM sodium pyruvate, 10mM HEPES pH 7.3, 100U/ml penicillin, and 100 ug/ml streptomycin) and suspended at […] in AM. Approximately 2500 cells in 5 uL/well was dispensed into 1536-well plates and the cells were incubated overnight at 37 C. 23 nL of compound were delivered by a pin tool and 1 uL of IL-6 (40 pM final concentration in AM) was added. After plates were incubated at 37 C for 5 hrs, 1uL of detector mix (LiveBLAzerTM, Invitrogen) was added, the plates incubated at room temperature for 2.5 hrs, and fluorescence intensity at 460 and 530 nm emissions was measured at 405 nm excitation by an Envision (Perkin Elmer).

| Structure (SMILES) | Potency |
| --- | --- |
| CN(C)CCCn1c2c3ccccc3ccc2c2oc(=O)c3ccccc3c21 | 12.6 µM (active) |
| COc1c2c(nc3ccccc13)O[C@@H]([C@@](C)(O)CO)C2 | inactive |
| COc1cccc2c1C(=N)c1c(O)c3c(c(O)c1C2=O)C[C@](O)(C(C)=O)C[C@@H]3O[C@H]1C[C@H](N)[C@@H](O)[C@H](C)O1 | inactive |
| Cc1oc2cc(O)cc(C)c2c(=O)c1-c1cnn(-c2ccccc2)c1 | inactive |
| N/C(=N\O)c1cn([C@@H]2O[C@@H](CO)[C@H](O)[C@@H]2O)c2ncnc(NO)c12 | inactive |
| CCC(=O)Nc1nc(C)c(Oc2ccccc2)c(=O)[nH]1 | inactive |
| OC[C@@H]1CCC[C@H](n2cnc3c(=S)nc[nH]c32)O1 | inactive |
| C=CCn1c(SCC(=O)c2ccc(NS(=O)(=O)c3ccccc3)cc2)nnc1-c1cccs1 | inactive |
| Cc1ccccc1CNc1ncnc2c1ncn2[C@@H]1O[C@@H](CO)[C@H](O)[C@@H]1O | inactive |
| O=C1CC(N(O)C2CC(=O)N(Cc3ccccc3)C2=O)C(=O)N1Cc1ccccc1 (stereo not drawn) | inactive |
| CCCCCCc1cc2cc(-c3nnc(-c4ccccc4O)o3)c(=O)oc2cc1O | 0.0126 µM (active) |
| COc1cccc2c1[C@H](CO)N1[C@H](C#N)[C@@H]3C[C@H](C(=O)O)[C@@H]([C@@H]1C2)N3C | inactive |
| C=C1C(=O)O[C@@H]2[C@H]3O[C@]3(C)CCC=C(C)CC[C@@H]12 | inactive |
| Nc1ncnc2c1ncn2[C@@H]1O[C@H](COP(=O)(O)O)[C@@H](O)[C@@H]1O | inactive |
| CCOC(=O)N1CCC(=C2c3ccc(Cl)cc3CCc3cccnc32)CC1 | inactive |
| N=C(N)SCc1cccc2c(=O)cc(-c3ccccc3)oc12 | inactive |
| C=CCNC(=O)C(C#N)c1nc2ccccc2nc1N1CCCCCC1 (stereo not drawn) | 15.8 µM (active) |

| Structure (SMILES) | Potency |
| --- | --- |
| Nc1ncnc2c1ncn2[C@@H]1O[C@@H](CO)[C@H](O)[C@@H]1O | inactive |
| CC1CCN(CC[S-])CC1.O.O.[Cl][Pt] | inactive |
| Cn1c(NCc2ccccc2)nc2c1c(=O)n(Cc1ccc(Br)cc1)c(=O)n2C | inactive |
| COc1cccc2c1C(=O)c1c(O)c3c(c(O)c1C2=O)C[C@](O)(C(=O)CO)C[C@H]3O[C@@H]1C[C@H](N)[C@H](O)[C@H](C)O1 | inactive |
| CCc1cc2c(=O)c(-c3nc4ccccc4[nH]3)coc2cc1OC(=O)N1CCOCC1 | 12.6 µM (active) |
| COc1cccc2c1C(=O)c1c(O)c3c(c(O)c1C2=O)C[C@@](O)(C(=O)CO)C[C@@H]3O[C@H]1C[C@H](N)[C@H](O)[C@H](C)O1 | inactive |
| COc1cc2nc(-c3ccccc3)nc(N3CCCC3)c2cc1OC | inactive |
| C=C1C(=O)O[C@@H]2[C@@H]1CC/C(C)=C\CC[C@@]1(C)O[C@H]21 | inactive |
| CN1CCc2c(sc3ncn4nc(-c5ccccc5O)nc4c23)C1 | 31.6 µM (active) |
| CC(C)C[C@H]1C(=O)N2CCC[C@H]2[C@]2(O)O[C@](NC(=O)[C@@H]3C=C4c5cccc6[nH]c(Br)c(c56)CC4N(C)C3)(C(C)C)C(=O)N12 (stereo partly drawn) | inactive |
| O=c1c(O)c(-c2ccc(O)cc2)oc2cc(O)ccc12 | inactive |
| C[n+]1cc2c3c(ccc2c2ccc4cc5c(cc4c21)OCO5)OCO3 | 10 µM (active) |
| CCN(CC)CCN1C(=O)c2cccc3cc(N)cc(c23)C1=O | inactive |
| CCN(CC)CCNc1ccc(CO)c2sc3ccccc3c(=O)c12 | inactive |
| NCCSc1nc2ccccc2s1 | inactive |
| CC1CCN(c2oc(-c3ccccc3Cl)nc2C#N)CC1 | inactive |
